Screens (PubChem BioAssay)
The list is not random: actives were taken first. Their share in the collection is about 21%.
Pf growth 96h = Primary qHTS for delayed death inhibitors of the malarial parasite plastid, 96 hour incubation; P. falciparum luciferase reporter growth, 96 h; Potency, µM (series often up to 28.7 µM), actives largely listed as inhibitors; actives 6.9% (n = 320,000); AID 504834, 2011
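96 h incubation, 37 C, 5% CO2, of luciferase-reporter P. falciparum-infected RBCs (2% hematocrit, 0.05% parasitemia final) with test compounds; endpoint luminescence.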
Cycloheximide cs = Cycloheximide Counterscreen for Small Molecule Inhibitors of Shiga Toxin; cell reporter, cycloheximide protein synthesis inhibition counterscreen; max response, %; actives 12% (n = 300,000); AID 2314, 2010; in the data active = max response mostly above about 13%, no sharp cut-off; inactive = mostly below about 14%; note: read at 38.3 µM for the half of the compounds with a filed dose
Shiga inhibitor = A qHTS for Small Molecule Inhibitors of Shiga Toxin; AID 2315, 2010; Vero cells, Shiga toxin protein synthesis inhibition reporter; actives 9.2% (n = 290,000); inhibition, % at 38.7 µM; in the data active = inhibition mostly above about 28%, no sharp cut-off; inactive = mostly below about 43%
Pf growth 48h = Primary qHTS for delayed death inhibitors of the malarial parasite plastid, 48 hour incubation | P. falciparum luciferase growth in erythrocytes, 48 h | Potency, µM (titrated, usually from 28.7 µM), actives largely listed as inhibitors | actives 5.9% (n = 310,000)
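Luminescence readout; reporter = integrated firefly luciferase in P. falciparum. RBC culture at 2% hematocrit, 0.1% parasitemia final, 37 C/5% CO2; decreased signal taken as growth inhibition.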
A number is an active result; i = inactive; ? = inconclusive; nt = no result given; + = active, no number; ! = not active in a repeat; [ ] = remark or other dose. Unless noted, calls come from the whole dose curve; as a rule, active = well fitted inhibition curve with a large enough effect; inconclusive = small, poorly fitted or top-dose-only effect, or another doubt; inactive = no such curve, though single readings can be large or run the other way.

SMILES	Pf growth 96h	Cycloheximide cs	Shiga inhibitor	Pf growth 48h
O=C(/C=C/c1ccco1)NC(=S)Nc1ccccc1O	i	19	92	i
COc1cc2c(=O)n(-c3ccc(C)cc3)c(=O)n(CC(=O)c3ccc4c(c3)OCO4)c2cc1OC	i	i	i	11.7µM
Cc1cccc(C)c1NC(=O)CN(C)C(=O)C1CC1C (stereo not given)	i	nt	nt	i
Cc1ccc(N=Nc2ccc(C)cc2NC(=O)Nc2ccccc2F)cc1	?	46	i	?
COc1ccc(/C=N/NC(=O)c2cc(O)c(O)c(O)c2)cc1Cn1cc([N+](=O)[O-])cn1	i	i	i	?
O=C(Cn1c(=S)[nH]c2ccccc21)c1ccccc1	i	i	i	i
CCCCCC(=O)N(O)C1CC(=O)N(c2ccccc2)C1=O (stereo not given)	?	i	i	10.4µM
CC1=Nc2ccccc2N=C(NC(=O)CSc2nnnn2-c2ccccc2)C1c1ccccc1 (stereo not given)	i	i	i	?
CCCCn1c(-c2ccco2)n[nH]c1=S	i	i	i	i
COc1cccc(-c2nc(CCl)cs2)c1	i	37	57	i
O=C(O)/C=C/c1cn(-c2ccccc2)nc1-c1cccc([N+](=O)[O-])c1	i	i	i	i
COc1ccc(OC)c(NC(=O)c2ccc(OC3CSC3)cc2)c1	i	20.6	i	i
Cc1ccc(Cn2c(CCC(=O)O)nc3ncccc3c2=O)cc1	i	i	i	i
O=C(Nn1cnc2ccccc2c1=O)C1CCCCC1	?	i	i	i
Brc1cc2c(cc1CSc1ncccn1)OCO2	i	i	i	?
Cc1ccc(S(=O)(=O)NC(=O)Nc2ccccc2)cc1	6.6µM	i	i	i
CCN(CC)S(=O)(=O)c1ccc(OCC(=O)NCc2ccccc2)cc1	9.28µM	i	i	?
Oc1ccccc1-n1c(-c2ccccc2)ccc1-c1ccccc1	5.9µM	i	i	9.3µM
O=Cc1ccc(OCc2ccccn2)cc1	i	21	40	i
O=C(COc1ccc(Cl)cc1Cl)NC(=O)N1CCCCC1	nt	45.5	67.2	i
COc1cccc(N2CCN(c3ncnc4c3cnn4-c3ccc(C)cc3C)CC2)c1	5.9µM	17	i	nt
CCOc1ccc(Cn2c(=O)oc3ccccc32)cc1	?	i	i	i
CC(C(Sc1ccccc1N)c1ccccc1)[N+](=O)[O-] (stereo not given)	i	32	61	2.6µM
COc1ccccc1CNC(=O)c1ccc2c(=O)n3c(nc2c1)CCCCC3	i	i	i	i
Cn1c(CCNC(=O)c2ccco2)nc2cc(NS(=O)(=O)c3ccc(Cl)cc3)ccc21	9.28µM	i	i	?
SMILES	Pf growth 96h	Cycloheximide cs	Shiga inhibitor	Pf growth 48h
COc1ccc(OCc2cccc(C(=O)NN)c2)cc1	i	124.2	139.9	i
CSc1ccc(S(=O)(=O)N2CCC(C(=O)N3CCc4ccccc4C3)CC2)cc1	i	i	i	?
O=C1CC(O)(c2ccccc2)C(c2ccccc2)=C1c1ccccc1 (stereo not given)	11.7µM	i	i	10.4µM
N#C/C(=C\c1cccnc1)C(=O)NC1CCCCC1	?	i	i	10µM
CC(C)OC(=O)c1cc(NC(=O)c2nn(C)cc2Br)cc(C(=O)OC(C)C)c1	i	i	i	i
COc1ccc(-c2cn(-c3ccccc3)nc2CO)cc1	i	37	111	i
Cc1ccccc1-c1nc(CS(=O)CC(=O)NC(C)CCc2ccccc2)c(C)o1 (stereo not given)	?	i	i	?
Cn1c(=O)cc(OCCCC(=O)NCc2ccco2)c2ccccc21	11.7µM	i	i	i
Cc1cc(C)c2[nH]c(=O)c(CN(CC3CCCO3)C(=S)NCc3ccco3)cc2c1 (stereo not given)	i	i	i	i
c1ccc(-c2noc(-c3ccc4ccccc4c3)n2)cc1	i	55	105	i
O=C(CNC(=O)c1cccs1)OCC(=O)c1ccc(Br)cc1	i	i	i	i
CC(=O)c1c(O)c(C)c(O)c2c1OC1=CC(=O)C(C(C)=O)C(=O)[C@@]12C (stereo not given in full)	i	i	i	i
O=C(c1cccc(Cl)c1)C1CCCN(Cc2ccon2)C1 (stereo not given)	i	i	i	i
COc1ccc(-n2c(C)cc3cc(OC(C)=O)ccc32)cc1	i	11	i	i
CCCOc1ccccc1NC(=O)Nc1ccccc1Cl	8.28µM	i	i	i[5.75 µM]
C/C(=N\Nc1ncnc2sc(C)c(C)c12)c1ccccn1	0.046µM	49	67	0.17µM
C/C(=N\NC(=O)c1ccc(C(=O)N/N=C(\C)c2ccco2)o1)c1ccco1	2.6µM	i	i	?
O=C(NNC(=O)c1ccc(Br)s1)c1csc(N2CCOCC2)n1	i	nt	nt	i
Cc1ccc2nc(NC3=NCN(Cc4ccccc4)CN3)nc(C)c2c1	i	i	i	?
CCN(CCn1cccn1)C(=O)c1cc(COc2ccc(F)cc2Cl)on1	?	i	i	i
O=S(=O)(NC1CCCCC1)c1ccc(Br)cc1	i	i	i	i
Cc1ccc(C(=O)Nc2nc(COc3ccccc3)cs2)s1	i	31	82	i
COc1ccc(N=c2oc3cc(O)ccc3cc2C(=O)Nc2ccccn2)cc1OC	i	i	i	4.7µM
Nc1c2c(nc3sc4c(c13)CCCC4)-c1ccccc1CC2	i	50	97	i
CC/C(C)=N/Oc1nc(C)cc(C)n1	i	i	i	i
SMILES	Pf growth 96h	Cycloheximide cs	Shiga inhibitor	Pf growth 48h
CCCc1nnc(NC(=O)NCCN2C(=O)C3C4C=CC(C4)C3C2=O)s1 (stereo not given)	i	i	i	i
COc1ccccc1NC(=S)NCCc1ccc(OC)c(OC)c1	4.7µM	i	i	2.6µM
COc1ccccc1NC(=O)c1ccc2c(c1)OCO2	?	49.8	81.7	i
O=C(Nc1ccccc1O)c1cc(S(=O)(=O)N2CCOCC2)ccc1Cl	?	i	i	i
O=C(c1cc([N+](=O)[O-])ccc1N1CCOCC1)N1CCN(c2ccc([N+](=O)[O-])cc2)CC1	9.28µM	nt	nt	?
CC(=O)Oc1ccc2c(=O)c(-c3ccccc3)coc2c1	i	38	80	i
Fc1ccc(N2CCN(c3cnc4ccccc4n3)CC2)cc1	i	48.7	91.1	nt
CC1(c2ccc(OC(F)F)cc2)NC(=O)N(CC(=O)Nc2ccccc2)C1=O (stereo not given)	i	19	72	i
Cc1ccc(O)c(C(=O)c2cnc3c(c2)c(C)nn3-c2ccccc2)c1	i	i	i	i
CN(Cc1cn[nH]c1-c1ccc(-c2ccccc2)cc1)CC1CCOCC1	i	17.4	i	i
C=CCNC(=O)C1CCC(=O)N1S(=O)(=O)c1ccc(C)cc1 (stereo not given)	?	i	i	i
CNc1nc(NN)nc(Nc2ccccc2)n1	?	i	nt	i
Cc1ccccc1NC(=O)C(=Cc1ccc(C(=O)O)cc1)C(=O)Nc1ccccc1C	?	i	i	3.7µM
COc1ccc(NC(=O)CN(C)C(=O)c2cc(-c3ccccc3)nc3ccccc23)cc1	i	nt	nt	?
CCn1cc(SCC(=O)NC2CCCC2)c2ccccc21	?	i	i	7.4µM
